Source: PubChem BioAssay
Rows were chosen to be rich in hits. Some 18% of all compounds tested hit in one or more screens of this group.
IL1B secr inh: inflammasome signaling inhibition, IL-1 beta readout. THP-1 LPS/ATP IL-1B secretion, AlphaLISA, 16 h; active compounds read low. activity change, % at 57.5 µM. actives 4.7% (n = 360,000); in the data active = activity change below about -50%; inconclusive = mostly about -30% to -49%; also: % is scaled to controls: 0 for no effect and ±100 for the full control effect
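THP-1 cells pretreated 1 hr with compounds (up to 57.5 uM final), then stimulated with LPS (250 ng/mL final) plus ATP (1.25 mM final); secreted IL-1B measured by AlphaLISA after 16 hr, decreased signal indicating inhibition.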
TDP1 block: TDP1 (human) enzyme inhibition | recombinant TDP1, AlphaScreen DNA substrate cleavage | Potency, µM (titrated, usually from 130 µM), inactives show top-dose activity change, negative = inhibition, most hits filed as inhibitors | actives 0.28% (n = 350,000); also: potency is read from the fitted curve at half-maximal effect; % is scaled to controls: 0 for no effect and ±100 for the full control effect; nearly all actives have a fitted effect of over 40% in size
Target sequence (Q9NUW8 whole entry, looked up): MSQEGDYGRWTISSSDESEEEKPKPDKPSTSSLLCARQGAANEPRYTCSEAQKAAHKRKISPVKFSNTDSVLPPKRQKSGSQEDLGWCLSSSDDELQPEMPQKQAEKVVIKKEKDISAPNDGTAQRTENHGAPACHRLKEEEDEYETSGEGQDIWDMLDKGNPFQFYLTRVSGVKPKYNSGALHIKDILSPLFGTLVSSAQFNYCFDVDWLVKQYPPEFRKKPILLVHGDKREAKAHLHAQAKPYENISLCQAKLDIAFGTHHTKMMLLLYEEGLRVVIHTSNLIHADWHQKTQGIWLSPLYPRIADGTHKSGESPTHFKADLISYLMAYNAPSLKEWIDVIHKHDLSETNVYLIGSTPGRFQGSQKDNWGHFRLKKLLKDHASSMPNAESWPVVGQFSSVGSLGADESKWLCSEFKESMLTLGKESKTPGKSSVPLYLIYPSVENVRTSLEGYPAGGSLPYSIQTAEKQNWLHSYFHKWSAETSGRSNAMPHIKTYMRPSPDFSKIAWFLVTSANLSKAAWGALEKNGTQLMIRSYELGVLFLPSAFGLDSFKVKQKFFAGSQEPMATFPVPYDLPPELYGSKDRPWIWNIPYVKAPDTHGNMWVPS
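Compounds were preincubated with Tdp1 (1 nM final) for 15 min at room temperature before substrate (15 nM final) started a 5 min reaction; beads (10 ug/ml final) were then added for 10 min before AlphaScreen detection.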
DT40 TDP1 CPT: growth inhibition of DT40 Tdp1-/-;hTDP1 cells with camptothecin (screen for TDP1 inhibitors). chicken DT40 Tdp1-/-;hTDP1 cells + 20 nM CPT, ATP luminescence, 48 h. Potency, µM (doses to about 46.2 µM), without a hit: at the top dose activity change, negative = growth inhibition, most hits filed as inhibitors. actives 12% (n = 420,000); also: potency is read from the fitted curve at half-maximal effect; % is scaled to controls: 0 for no effect and ±100 for the full control effect; nearly all actives have a fitted effect of over 55% in size
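Chicken DT40 Tdp1-/- cells stably complemented with human TDP1 were seeded at 400 cells/well in medium containing 20 nM camptothecin, exposed to pin-transferred compounds, and grown at 37 °C for at least 48 hr. Viability was read as ATP luminescence.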
TDP1 cell noCPT: qHTS for Inhibitors of human tyrosyl-DNA phosphodiesterase 1 (TDP1): qHTS in cells in absence of CPT; AID 686978, 2013; Potency, µM (titrated, usually from 46.2 µM), for the others: top-dose activity change, negative = growth inhibition, usual class: inhibitors; actives 15% (n = 420,000); DT40 Tdp1-/- hTDP1 cells, no CPT, ATP luminescence, 48 h; also: potency is read from the fitted curve at half-maximal effect; % is scaled to controls: 0 for no effect and ±100 for the full control effect; nearly all actives have a fitted effect of over 55% in size
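Chicken DT40 Tdp1-/- cells stably complemented with human TDP1 were seeded at 400 cells/well with DMSO in place of 20 nM camptothecin. After compound pinning, cells grew at least 48 hr at 37 °C; viability read by CellTiter-Glo luminescence.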
TGFb inhibitor: TGF-b pathway inhibition. HepG2 CAGA-GFP TGF-b/SMAD3 reporter, GFP fluorescence, 18 h; TGF-beta stimulated, 500 pg/mL final. Potency, µM (doses to about 46.1 µM), without a hit: at the top dose activity, negative = inhibition, most hits filed as inhibitors. actives 1.2% (n = 410,000); also: potency is read from the fitted curve at half-maximal effect; % is scaled to controls: 0 for no effect and ±100 for the full control effect; nearly all actives have a fitted effect of over 65% in size
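Inhibition of TGF-beta-driven CAGA-GFP reporter expression in HEPG2 cells is measured by cellular GFP fluorescence after 18 h stimulation with 500 pg/mL recombinant TGF-beta in 1% FBS medium at 37 degrees C.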
HepG2 tox: kills HepG2 cells in TGF-b inhibitor counter-screen; HepG2 CAGA-GFP viability, ATP luminescence, 18 h; Potency, µM (top dose mostly 46.1 µM), without a hit: at the top dose activity change, negative = cytotoxicity, actives largely listed as cytotoxic; actives 0.76% (n = 410,000); also: potency is read from the fitted curve at half-maximal effect
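CellTiter-Glo luminescence gave cytotoxicity after 18 hours at 37 degrees C. The cells were HepG2 CAGA-GFP in 1% FBS DMEM, stimulated with 500 pg/mL TGF-beta after compound addition. %Activity was normalised to no-cell wells (complete cell-killing) and DMSO (no toxicity), and curves were fitted and classified.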
The depositor's hits bear a star; [ ] = another dose, or the depositor's remark. Unless noted, calls follow the shape of the dose curve; as a rule, active = well fitted curve in the direction sought with a large enough effect; inconclusive = small, poorly fitted or top-dose-only effect, or another doubt; inactive = no such curve, though single readings can be large; an effect the other way counts as inactive or inconclusive.

CCCc1nnc(SCC(=O)Nc2ccccc2F)o1 was read as IL1B secr inh -10, DT40 TDP1 CPT -9%, TDP1 cell noCPT -2%, TGFb inhibitor -3% and HepG2 tox 0%.
For NCC[C@H](O)C(=O)N[C@@H]1C[C@H](N)[C@@H](O[C@H]2O[C@H](CN)CC[C@H]2N)[C@H](O)[C@H]1O[C@H]1O[C@H](CO)[C@@H](O)[C@H](N)[C@H]1O the results were DT40 TDP1 CPT -4% and TDP1 cell noCPT -24%.
`COc1ccc(NC(=O)CCNS(=O)(=O)c2cccc3nonc23)cc1` gave IL1B secr inh -1, TDP1 block -8%, DT40 TDP1 CPT 15%, TDP1 cell noCPT 3%, TGFb inhibitor -7% and HepG2 tox 2%.
For CCN(C(=S)Nc1cccc2ccccc12)c1ccccc1 the results were IL1B secr inh -3, DT40 TDP1 CPT inconclusive, TDP1 cell noCPT 10µM*, TGFb inhibitor -17% and HepG2 tox -29%.
For O=C1Nc2ccccc2C1C(C[N+](=O)[O-])c1ccccc1 (stereo unspecified) the results were IL1B secr inh 17, DT40 TDP1 CPT 11%, TDP1 cell noCPT -5%, TGFb inhibitor -1% and HepG2 tox -12%.
Screening COc1cccc2cc(C(=O)Nc3ccc(C)cc3)c(=O)oc12 returned TDP1 block -3%[12.3 µM], DT40 TDP1 CPT -6%, TDP1 cell noCPT -1%, TGFb inhibitor 3% and HepG2 tox -21%.
`COc1cc(/C=N/NC(=O)c2nnn(-c3nonc3N)c2C(C)C)ccc1OCc1ccc(F)cc1` gave IL1B secr inh inconclusive, TDP1 block 3%, DT40 TDP1 CPT inconclusive, TDP1 cell noCPT 21µM*, TGFb inhibitor inconclusive and HepG2 tox -2%.
Screening Cc1ccc(-c2noc(-c3ccc(N4CCCC4)c([N+](=O)[O-])c3)n2)cc1 returned TDP1 block 6%, DT40 TDP1 CPT inconclusive, TDP1 cell noCPT inconclusive, TGFb inhibitor 19% and HepG2 tox -1%.
For Cc1cccc(C(=O)Nc2ccc(C(=O)N/N=C/c3cccnc3)cc2)c1 the results were IL1B secr inh 14, TDP1 block -5%, DT40 TDP1 CPT 8%, TDP1 cell noCPT -19%, TGFb inhibitor 9% and HepG2 tox 14%.
N#C/C(C(=O)NCc1ccccc1)=C1/N=C(NC(=O)c2cccs2)c2ccccc21 was read as IL1B secr inh 15, TDP1 block 3%, DT40 TDP1 CPT 16µM*, TDP1 cell noCPT 10µM*, TGFb inhibitor 0% and HepG2 tox 5%.
`Cc1ccc(C2(c3ccccc3)NC(=O)N(CC(=O)N3CC(=O)Nc4ccccc43)C2=O)cc1C` (stereo unspecified) gave IL1B secr inh 0, TDP1 block 2%, DT40 TDP1 CPT inconclusive, TDP1 cell noCPT 23µM*, TGFb inhibitor inconclusive and HepG2 tox -21%.
For Cc1ccc(NC(=O)Cn2c(-c3ccc(F)cc3)cnc2SCC(=O)Nc2c(C)cccc2C)cc1 the results were IL1B secr inh 2, TDP1 block 1%, DT40 TDP1 CPT 10µM*, TDP1 cell noCPT 12µM*, TGFb inhibitor -23% and HepG2 tox -11%.
`CCOc1ccc(NC(=S)NC(=O)c2c(Br)cnn2C)c([N+](=O)[O-])c1` gave IL1B secr inh -4, TDP1 block 8%, DT40 TDP1 CPT 21µM*, TDP1 cell noCPT 23µM*, TGFb inhibitor 9% and HepG2 tox 12%.
For O=C(NCC(F)(F)F)C1C(=O)Nc2ccccc2C(=O)N1Cc1ccccc1 (stereo unspecified) the results were IL1B secr inh 67, DT40 TDP1 CPT 0% and TDP1 cell noCPT -6%.
Screening Cc1ccc(C2CC(c3cccs3)=NN2C(=O)CCl)cc1 (stereo unspecified) returned IL1B secr inh -106*, DT40 TDP1 CPT 2.6µM*, TDP1 cell noCPT 2.9µM*, TGFb inhibitor inconclusive and HepG2 tox -95%.
For COCOc1cccc(CN2CCC2(C)C(=O)Nc2ccc(C)cc2)c1 (stereo unspecified) the results were IL1B secr inh -14, DT40 TDP1 CPT inconclusive, TDP1 cell noCPT inconclusive, TGFb inhibitor -17% and HepG2 tox -5%.
Screening O=C1C(c2ccc(F)cc2)N(CCc2ccc(Cl)cc2)C(=O)CN1C1CCCCC1 (stereo unspecified) returned TDP1 block 3%, DT40 TDP1 CPT 16µM*, TDP1 cell noCPT 21µM*, TGFb inhibitor -4% and HepG2 tox -3%.
`Cc1cccn2c(=O)c3cc(C(=O)NC4CCCC4)c(=N)n(CCCN4CCOCC4)c3nc12` gave IL1B secr inh 30, TDP1 block -7%, DT40 TDP1 CPT inconclusive, TDP1 cell noCPT inconclusive, TGFb inhibitor 0% and HepG2 tox -24%.
For COc1cc(-c2ccccc2)nc(N)n1 the results were IL1B secr inh 18, TDP1 block -3%, DT40 TDP1 CPT 0%, TDP1 cell noCPT -1%, TGFb inhibitor 2% and HepG2 tox 3%.
CN(C)CCC(=O)N1c2ccccc2Sc2ccc(C(F)(F)F)cc21 was read as IL1B secr inh -3, TDP1 block 4%, DT40 TDP1 CPT 23µM*, TDP1 cell noCPT inconclusive, TGFb inhibitor inconclusive and HepG2 tox -32%.
CCOc1cc(/C=C/c2ccc3cccc([N+](=O)[O-])c3n2)ccc1OCC(=O)N(C)C was read as IL1B secr inh 0, TDP1 block 5%, DT40 TDP1 CPT 23µM*, TDP1 cell noCPT inconclusive, TGFb inhibitor 2% and HepG2 tox -30%.
For CCNC(=O)c1cc2c(c(-c3cccc(-c4ccccc4F)c3)n1)[C@@H](CCO)N(C(=O)CC)C2 the results were IL1B secr inh -11, DT40 TDP1 CPT inconclusive and TDP1 cell noCPT inconclusive.
Screening Cn1c2ccccc2c(=O)c2ccc(NCc3ccc4c(c3)OCO4)cc21 returned IL1B secr inh -4, DT40 TDP1 CPT 23µM*, TDP1 cell noCPT 15µM*, TGFb inhibitor inconclusive and HepG2 tox -10%.
Screening CCC(O)(c1ccc(OC)cc1)C(CN1CCOCC1)c1ccccc1 (stereo unspecified) returned IL1B secr inh 3, TDP1 block 6%, DT40 TDP1 CPT inconclusive, TDP1 cell noCPT inconclusive, TGFb inhibitor -8% and HepG2 tox -3%.
CC1(C(=O)O)CCCN1C(=O)c1ccco1 (stereo unspecified) was read as IL1B secr inh 12, DT40 TDP1 CPT -8%, TDP1 cell noCPT 7%, TGFb inhibitor -15% and HepG2 tox -1%.
`C(=C\c1nc(-c2ccccc2)no1)/c1ccccc1` gave IL1B secr inh -18, DT40 TDP1 CPT -30%, TDP1 cell noCPT 8%, TGFb inhibitor 0% and HepG2 tox -20%.
